PubChem BioAssay (NCI)
This is part of a sample that, as a whole, favours compounds with a hit. Of some 79,000 tested, about 15% had one in any assay. Unmarked numbers belong to inactive results. Active and inactive are the calls of the source. No stated cut-off is given here; in the data, active means growth inhibition above about 70%; inactive means the rest.

Key:
[1] = NCI Yeast Anticancer Drug Screen. Data for the rad50 strain (AID 155);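 further: 0% = growth of vehicle-only cultures of the same strain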; conditions: S. cerevisiae rad50 strain growth inhibition, active compounds read high
Method in brief: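 DNA repair mutant yeast, compound exposure, growth read-out; inhibition is taken relative to vehicle.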

[2] = NCI Yeast Anticancer Drug Screen. Data for the mec2-1 strain (AID 157); conditions: S. cerevisiae mec2-1 strain, active compounds read high
Method in brief: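 Vehicle-treated cultures served as reference for growth inhibition of compound-exposed mec2-1 yeast.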

[3] = NCI Yeast Anticancer Drug Screen. Data for the sgs1 mgt1 strain (AID 161);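 further: 0% = growth of cultures given vehicle only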; conditions: S. cerevisiae sgs1 mgt1 strain, active compounds read high
Method in brief: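 Mutant yeast exposed to compound; growth scored against vehicle-only wells.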

[4] = NCI Yeast Anticancer Drug Screen. Data for the cln2 rad14 strain (AID 165);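 further: 0% = growth equal to vehicle treated cultures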; conditions: S. cerevisiae cln2 rad14 strain, active compounds read high
Method in brief: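 Each compound was tested on cln2 rad14 yeast. Inhibition of growth was calculated against vehicle-exposed controls.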

[5] = NCI Yeast Anticancer Drug Screen. Data for the bub3 strain (AID 167); conditions: S. cerevisiae bub3 mutant strain, active compounds read high
Method in brief: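 In this screen, a yeast mutant lacking normal mitotic checkpoint function is challenged with compound. Relative growth versus vehicle gives the inhibition value.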

[6] = NCI Yeast Anticancer Drug Screen. Data for the mlh1 rad18 strain (AID 175); conditions: S. cerevisiae mlh1 rad18 strain growth inhibition, active compounds read high
Method in brief: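 Vehicle-treated cultures served as the reference for growth inhibition in a yeast strain carrying DNA damage repair alterations exposed to each compound.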

[7] = at 5.0 µM (retest, dose inferred, filed as 0.5)
[8] = at 50.0 µM (retest, dose inferred, filed as 5.0)

SMILES | growth inhibition [1, 7] | growth inhibition [1, 8] | growth inhibition ([1]; at 50.0 µM) | growth inhibition [2, 7] [%] | growth inhibition [2, 8] | growth inhibition ([2]; at 50.0 µM) | growth inhibition [3, 7] [%] | growth inhibition [3, 8] | growth inhibition ([3]; at 50.0 µM) | growth inhibition [4, 7] [%] | growth inhibition [4, 8] | growth inhibition ([4]; at 50.0 µM) | growth inhibition [5, 7] [%] | growth inhibition [5, 8] | growth inhibition ([5]; at 50.0 µM) | growth inhibition [6, 7] | growth inhibition [6, 8] | growth inhibition ([6]; at 50.0 µM)
CNC(=S)N/N=C(\C=N\NC(=S)NC)c1ccccc1 | 7% | 32% | 74.7% (active) | -14 | 35% | 37% | 3 | 37% | 82.4% (active) | 9 | 30% | 37.8% | -1 | 25% | 59.5% | 0% | 44% | 66.8%
CCOC(=O)C(C#N)c1cc(O)c(C(C#N)C(=O)OCC)cc1O (stereo not given) | -2% | -2% | -5.45% | -3 | -4% | 6.85% | -4 | -6% | -1.65% | 0 | -10% | 55.5% | -1 | -5% | 13.4% | -2% | -5% | -6.9%
COc1cc(F)ccn1 | 2% | 0% | -4.75% | 5 | 4% | -11.4% | 2 | 2% | -12.5% | 1 | 4% | 12.8% | -2 | -4% | 46% | -4% | -3% | -18.2%
CC(C)(CC#N)c1cc(CC(C)(C)c2cc(CC(C)(C)c3cc(CC(C)(C)C4(C)OCCO4)no3)no2)no1 | -2% | 2% | 16.8% | -4 | -2% | 2.6% | -2 | 6% | -17.4% | 1 | -4% | 0.5% | -3 | 0% | -1.9% | -2% | -8% | 12.8%
Fc1ccc(NC(=S)SCc2ccco2)cc1 | 5% | 87% (active) | 89% (active) | 0 | 71% (active) | 61.6% | 5 | 67% | 84.7% (active) | 1 | 24% | 42.5% | -5 | 34% | 26.6% | 1% | 77% (active) | 95.4% (active)
O=c1[nH]c2ccc([N+](=O)[O-])c(Cl)c2c2ccccc12 | 74% (active) | 97% (active) | 9.1% | 21 | 98% (active) | 12.3% | 38 | 98% (active) | 9% | 9 | 95% (active) | -46.8% | 19 | 97% (active) | 1.05% | 70% (active) | 96% (active) | 39.9%
CCCOC(=O)C1CCCCC1C(=O)OCCC (stereo not given) | 7% | -17% | 0.8% | -1 | -15% | 18.3% | -2 | 16% | -10.1% | -4 | 14% | 71.2% (active) | 1 | -2% | 5.3% | -7% | -4% | -12.7%
O=P(C(=S)Nc1ccccc1Cl)(c1ccccc1)c1ccccc1 | 15% | 96% (active) | 88.5% (active) | 16 | 98% (active) | 90.5% (active) | -1 | 96% (active) | 92.8% (active) | -6 | 97% (active) | 87.5% (active) | -26 | 97% (active) | 89.2% (active) | -26% | 96% (active) | 89.2% (active)
CC1=C(C#N)C(=O)OC1(C)C(CC(=O)c1ccccc1)c1ccccc1 (stereo not given) | 0% | 3% | -5.3% | 5 | 6% | 4.45% | 20 | 16% | 4.45% | 3 | 4% | 49.8% | 2 | 11% | 11.8% | 26% | 23% | 1.85%
FC(F)(F)c1cccc(COCCN2CCN(Cc3cccc(C(F)(F)F)c3)CC2)c1 | 36% | 98% (active) | 97.7% (active) | 26 | 98% (active) | 99.1% (active) | 46 | 99% (active) | 99.1% (active) | 33 | 99% (active) | 96.5% (active) | 29 | 98% (active) | 98.2% (active) | 21% | 98% (active) | 99% (active)
